Assay outcomes from PubChem BioAssay.
Shown is part of a subset that was picked to be rich in hits.
FBPA Giardia inh: inhibitors of Giardia lamblia fructose-1,6-bisphosphate aldolase. AID 2451. purified Giardia FBPA. Potency, µM (highest dose often 59.6 µM), for the others: at the top dose activity, negative = inhibition, most hits filed as inhibitors. actives 0.71% (n = 290,000). A8B2U2; also: potency is read from the fitted curve at half-maximal effect; % is scaled to controls: 0 for no effect and ±100 for the full control effect; nearly all actives have a fitted effect of over 55% in size
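Giardia FBPA (40 nM reagent) was preincubated 10 min at RT with compound (up to 57.5 uM final), then substrate plus GAPDH/TPI/NAD/arsenate coupling system with diaphorase/resazurin was added; resorufin fluorescence (525/598 nm) was read after 20 min.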
TbPYK inhibitor: inhibitors of Trypanosoma brucei pyruvate kinase; actives 0.12% (n = 410,000); Potency, µM (top dose mostly 76.8 µM), for the others: top-dose activity, negative = inhibition, hits mostly inhibitors; TbPYK enzyme, Kinase-Glo Plus ATP luminescence, 45 min; Q57TT1; AID 624173; also: potency is read from the fitted curve at half-maximal effect; % is scaled to controls: 0 for no effect and ±100 for the full control effect; nearly all actives have a fitted effect of over 50% in size
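T. brucei PYK with substrate was exposed to pin-transferred compounds across a concentration series, then started with 130 uM ADP (final). After 45 min at room temperature, Kinase-Glo Plus luminescence was read, normalized and curve-fitted.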
LmPK inhibitor: inhibitors of Leishmania mexicana pyruvate kinase; Q27686; purified LmPK, Kinase-Glo ATP luminescence, 1 h; Potency, µM (top dose mostly 57.5 µM), inactives show at the highest dose activity change, negative = inhibition, usual class: inhibitors; actives 0.37% (n = 290,000); AID 1721; also: potency is read from the fitted curve at half-maximal effect; % is scaled to controls: 0 for no effect and ±100 for the full control effect
Target sequence (Q27686 whole entry, looked up): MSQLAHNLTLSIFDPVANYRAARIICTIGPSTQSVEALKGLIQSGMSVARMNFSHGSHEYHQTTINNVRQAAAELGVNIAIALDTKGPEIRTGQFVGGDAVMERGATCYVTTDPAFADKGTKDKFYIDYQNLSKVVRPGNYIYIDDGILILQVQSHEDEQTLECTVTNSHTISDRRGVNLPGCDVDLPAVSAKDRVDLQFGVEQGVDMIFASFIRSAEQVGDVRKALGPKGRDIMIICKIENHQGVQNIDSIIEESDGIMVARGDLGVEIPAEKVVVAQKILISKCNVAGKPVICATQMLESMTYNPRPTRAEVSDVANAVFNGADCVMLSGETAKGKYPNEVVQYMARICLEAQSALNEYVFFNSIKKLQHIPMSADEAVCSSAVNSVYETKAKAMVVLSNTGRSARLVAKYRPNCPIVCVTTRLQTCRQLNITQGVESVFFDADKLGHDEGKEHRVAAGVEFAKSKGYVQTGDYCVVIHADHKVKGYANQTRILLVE
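qHTS format; LmPK 0.1 nM; substrates PEP 0.5 mM and ADP 0.1 mM. One-hour room-temperature incubation, then coupled luciferase luminescence; 0.5 nM enzyme wells mark activation.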
CHX counter: affects cycloheximide protein synthesis inhibition readout, counter-screen; max response, %; actives 12% (n = 300,000); cell reporter, cycloheximide protein synthesis inhibition counterscreen; in the data active = max response mostly above about 13%, no sharp cut-off; inactive = mostly below about 14%; also: read at 38.3 µM for the half of the compounds with a filed dose; 0% is about no effect
Sm TGR block: inhibitors of Schistosoma mansoni thioredoxin glutathione reductase; Q962Y6; purified TGR, DTNB reduction, TNB absorbance 405 nm; Potency, µM (titrated, usually from 114 µM), inactives show top-dose activity change, negative = inhibition, usual class: inhibitors; actives 3% (n = 360,000); AID 485364; also: potency is read from the fitted curve at half-maximal effect; % is scaled to controls: 0 for no effect and ±100 for the full control effect; nearly all actives have a fitted effect of over 60% in size
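TGR 20 nM + NADPH 100 uM (dispensed conc.), cpd preinc 15 min RT; start with NADPH (500 uM addition) then DTNB (15 mM addition). Kinetic TNB absorbance, 405 nm filter. Four-parameter Hill fit across titration.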
Shiga inhibitor: blocks Shiga toxin action in Vero cells | Vero cells, Shiga toxin protein synthesis inhibition reporter | inhibition, % at 38.7 µM | actives 9.2% (n = 290,000) | AID 2315; in the data active = inhibition mostly above about 28%, no sharp cut-off; inactive = mostly below about 43%; also: 0% is about no effect
An asterisk follows results filed as active; ? = inconclusive; / = no result shown; [ ] = remark or other dose. Unless noted, calls follow the shape of the dose curve; as a rule, active = well fitted curve in the direction sought with a large enough effect; inconclusive = small, poorly fitted or top-dose-only effect, or another doubt; inactive = no such curve, though single readings can be large; an effect the other way counts as inactive or inconclusive.

SMILES	FBPA Giardia inh	TbPYK inhibitor	LmPK inhibitor	CHX counter	Sm TGR block	Shiga inhibitor
CCCCc1ccc(NC(=O)c2cnccn2)cc1	0.9%	6.8%	-29.5%	37.0*	5.0%	61.0*
Cc1cccc(C(=O)Nc2cccc(OCc3cc(=O)n4c(C)csc4n3)c2)c1	/	0.2%	/	/	2.4%	/
O=C(Nc1ccc(N2CCCC2)cc1)c1ccccc1[N+](=O)[O-]	-2.1%	2.4%	3.6%	19.1*	-4.7%	80.2
O=C(Nc1nccs1)c1ccc(COc2ccc(Cl)cc2)o1	1.5%	-4.1%	0.4%	29.9*	?	55.1*
CCOc1ncccc1C(=O)Nc1cccc(-c2nnc3n2CCCCC3)c1	4.9%	-6.7%	-0.8%	1.5	-4.6%	-7.4
COc1ccccc1CNC(=O)CCCn1c(=O)c2ccccc2n(Cc2ccc(C)cc2)c1=O	/	-1.3%	/	/	3.2%	/
Cc1ccc(-c2cc3nc(-c4ccccc4)cc(N4CCOCC4)n3n2)cc1	-2.3%	2.4%	7.5%	23.2*	-3.0%	11.8
CN(CC(=O)Nc1ccc(F)c(F)c1F)C(=O)c1ccc(=O)[nH]c1	/	3.1%	-23.8%	38.5*	-31.1%	50.1*
COc1cccc(-c2cc(C(=O)N3CCCCC3C)no2)c1 (stereo not drawn)	-0.3%	0.6%	-3.3%	28.0*	5.5%	104.8*
Cc1cc(C)n(CCO)c(=O)n1	-2.2%	6.0%	-2.2%	4.9	17.8%	5.7
Cc1nc(NC(=O)c2oc3ccccc3c2C)sc1C(=O)N(C)C	-10.8%	2.1%	-5.5%	40.1*	-4.0%	52.3*
NC(=O)COC(=O)c1sc2ccccc2c1Cl	7.6%	0.2%	4.5%	12.3	5.8%	12.5
Cc1ccc(/C=C/C(=O)c2cc(Br)ccc2OC(=O)c2ccco2)cc1	10.8%	2.8%	4.0%	23.7*	-0.2%	48.8*
Cc1cc(C)nc(NS(=O)(=O)c2ccc(NC(=O)c3ccc(O)cc3O)cc2)n1	-9.6%	-4.6%	-4.4%	-1.0	-1.4%	-4.0
C/C(=C\C(=O)c1ccc(C)cc1)NCc1ccc(F)cc1	/	-0.3%	/	/	/	/
CC(=O)Nc1ccc(S(=O)(=O)NCC2CCC(C(=O)NCc3ccccc3Cl)CC2)cc1 (stereo not drawn)	/	4.1%[15.4 µM]	/	/	5.6%	/
Cc1ccc(SCC(=O)Nc2cccc(C(=O)NC(C)(C)C)c2)cc1	7.3%	1.0%	5.5%	2.2	4.2%	13.6
Cc1ccc(NC(=O)C2CC(=O)Nc3ncnn32)cc1Cl (stereo not drawn)	-3.5%	-1.0%	0.5%	-2.0	8.7%	-1.6
O=C1NC(=O)C(=Cc2cccc(OCCOc3ccccc3)c2)C(=O)N1	-6.1%	?	0.5%	44.2*	11.2µM*	65.3*
CC(=O)N1CCc2cc(NC(=O)c3ccc(C)cc3)ccc21	-8.7%	1.1%	-6.0%	33.7*	2.9%	46.7*
O=C(/C=C/c1ccccc1)N(Cc1cccc(Cl)c1)C1CCS(=O)(=O)C1 (stereo not drawn)	2.6%	2.8%	4.8%	-1.5	-5.9%	-12.8
COc1ccc(C(=O)/C=C/Nc2ccc(S(=O)(=O)Nc3nc(C)cc(C)n3)cc2)cc1OC	-0.9%	-21.4%	1.8%	15.8*	0.9%	-4.0
N/C(=N\N=C/c1ccc(F)cc1)N/N=C\c1ccc(F)cc1	-25.6%	-4.4%	1.6%	11.1*	15.4%	21.9
CS(=O)(=O)c1ccc(C(=O)Nc2ccc(N3CCCC3)cc2)c(Cl)c1	-5.5%	-10.6%	-2.7%	-1.1	0.2%	15.1
COc1ccccc1-c1cc(C(F)(F)F)nc(S(=O)(=O)CCCC(=O)NC(C)C)n1	7.6%	2.3%	-0.9%	-3.2	-1.8%	-11.4
SMILES	FBPA Giardia inh	TbPYK inhibitor	LmPK inhibitor	CHX counter	Sm TGR block	Shiga inhibitor
COc1ccccc1/C=C1\Oc2cc(OC(=O)N3CCOCC3)ccc2C1=O	4.2%	3.1%	6.8%	2.0	6.4%	-0.2
Cc1nn(CC(=O)NCCc2ccco2)c(=O)c2nn(-c3ccccc3)c(C)c12	9.2%	-10.3%	4.4%	1.1	31.6µM*	-3.3
Cc1ccc(-c2noc(-c3ccccc3F)n2)cc1	-2.9%	-14.5%	?	27.2*	-7.8%	108.5*
CS(=O)(=O)N1CCC(Oc2ccccc2C(=O)NC(C2CC2)C2CC2)CC1	4.0%	-6.1%	4.8%	15.8	39.5%	44.9*
COc1cccc(C(c2sc3nc(-c4ccco4)nn3c2O)N2CCOCC2)c1 (stereo not drawn)	/	-7.1%	/	/	3.2%	/
COc1ccc(C(=O)OCCCN(C)C)cc1OC	-2.4%	-1.4%	-7.0%	45.2*	-5.3%	18.5
COc1cc(/C=C/C(=O)Nc2ccncc2)cc(OC)c1OC	6.0%	-8.4%	-1.4%	-1.9	4.0%	12.5
